Compound activity as filed in PubChem.
KCNQ2 block: rat KCNQ2 potassium channel inhibitors, primary screen, cell-based, CHO-K1, FluxOR thallium flux, B-score; B-score at 10 µM; hit rate 1.1% among 310,000; AID 2156, 2009; 20 min; active compounds read low;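 active = fluorescence ratio B-score at most minus 3 library SDs, with starting brightness B-score within 2 library SDs, cut at about -5.5 in these data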
Target sequence (O88943 whole entry, looked up): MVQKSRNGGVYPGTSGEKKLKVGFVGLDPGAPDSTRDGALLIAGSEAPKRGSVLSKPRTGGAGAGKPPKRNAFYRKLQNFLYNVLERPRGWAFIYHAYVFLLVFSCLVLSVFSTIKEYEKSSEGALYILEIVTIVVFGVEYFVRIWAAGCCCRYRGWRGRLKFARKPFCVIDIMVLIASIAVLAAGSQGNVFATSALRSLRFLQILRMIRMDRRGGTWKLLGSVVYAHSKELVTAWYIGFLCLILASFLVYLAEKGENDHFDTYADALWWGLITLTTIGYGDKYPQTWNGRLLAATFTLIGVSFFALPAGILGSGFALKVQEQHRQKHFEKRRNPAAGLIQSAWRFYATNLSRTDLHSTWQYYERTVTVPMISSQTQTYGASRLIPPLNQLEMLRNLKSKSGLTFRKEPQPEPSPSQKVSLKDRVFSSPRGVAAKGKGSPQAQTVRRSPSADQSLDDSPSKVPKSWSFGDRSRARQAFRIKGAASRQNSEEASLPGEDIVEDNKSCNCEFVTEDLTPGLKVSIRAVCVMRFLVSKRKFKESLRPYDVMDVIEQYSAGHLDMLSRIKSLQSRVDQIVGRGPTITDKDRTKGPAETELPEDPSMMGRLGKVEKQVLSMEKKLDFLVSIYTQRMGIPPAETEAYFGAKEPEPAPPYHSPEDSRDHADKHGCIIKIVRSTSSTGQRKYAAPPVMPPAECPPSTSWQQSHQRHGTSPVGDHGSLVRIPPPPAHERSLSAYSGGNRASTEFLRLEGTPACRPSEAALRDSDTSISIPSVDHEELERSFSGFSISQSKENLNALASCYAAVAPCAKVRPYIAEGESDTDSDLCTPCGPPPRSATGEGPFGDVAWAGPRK
KCNQ2 pot: potentiators of rat KCNQ2 potassium channel. Potassium voltage-gated channel subfamily KQT member 2 (Rattus norvegicus), O88943. CHO-K1 KCNQ2, FluxOR thallium flux fluorescence; active compounds read high. B-score at 10 µM. hit rate 0.54% among 310,000;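 active = fluorescence ratio B-score at least 3 SD of library B-scores, with initial fluorescence B-score within 3 of them, cut at about 5.3 in these data; same plate scores as AID 2156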;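 note: B-score of peak minus minimum over baseline fluorescence ratio after K+ and Tl+ stimulus; positive B-score means potentiation of KCNQ2 with more thallium influx and brighter signal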
Kir21 confirm: mouse Kir2.1 channel blockers, retest, confirmation, cell-based, FluxOR thallium flux, duplicate | shares compounds with KCNQ2 pot | Kir2.1-expressing cells, FluxOR thallium flux fluorescence; active compounds read low | Tl flux remaining, % of negative control (active compounds read low), % at 10 µM | hit rate 41% among 2,300 | AID 2032, 2009;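 active = Primary-screen hit whose thallium flux fell at least 3 control SD below untreated wells in both duplicates, with normal baseline fluorescence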
HEK293 Tl flux: counter-screen for Kir2.1 inhibitors: effect in parental HEK293 cells. shares compounds with KCNQ2 pot. FluxOR thallium flux fluorescence; 0% = unstimulated blank wells. FluxOR signal as % of negative control (100 = no effect), % at 10 µM. hit rate 19% among 2,300. AID 2105;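 active = dye signal at least 3 control SD above or below untreated wells in both duplicates, raw fluorescence within 3, either direction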;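 note: percent is based on the flux ratio of peak minus minimum fluorescence over baseline F0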
CHO-K1 ctr: nonspecific thallium flux increase in parental CHO-K1, confirmation, counter-screen for KCNQ2 potentiator project, cell-based, FluxOR thallium flux, duplicate. shares compounds with KCNQ2 pot. parental CHO-K1 cells, FluxOR thallium flux fluorescence; zero = vehicle mean+3SD, 100% = vehicle-minus-blank window. hit rate 43% among 1,200. AID 2282, 2010. activity increase over 3SD of controls, % at 10 µM;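 active = signal rise of at least 3 SD above the untreated control mean, in both duplicate wells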;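 note: counter screen of KCNQ2 potentiator hits so any rise reflects channel-independent effects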
KCNQ1 pot spec: human KCNQ1 channel potentiation off-target, confirmation, selectivity assay for KCNQ2 potentiator project, cell-based, CHO, FluxOR thallium flux | shares compounds with KCNQ2 pot | CHO KCNQ1 stable, FluxOR thallium flux fluorescence; beyond 3SD, as % of vehicle-control signal | activation over 3SD threshold, % at 10 µM | hit rate 28% among 1,200 | AID 2283, 2010;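 active = fluorescence ratio rise of at least 3 SD of vehicle wells above their mean, in both replicate wells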
KCNQ2 pot confirm: rat KCNQ2 channel potentiators, confirmation, cell-based, CHO, FluxOR thallium flux, duplicate; shares compounds with KCNQ2 pot; potentiation, less the hit threshold, % at 10 µM; hit rate 68% among 1,200; CHO-KCNQ2 cells, FluxOR thallium flux fluorescence;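 active = fluorescence ratio rising 3 SD or more over the vehicle control mean in both replicates, plus primary screen hit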;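 note: peak minus minimum thallium fluorescence divided by baseline after K/Tl stimulus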
Kir21 spec: mouse Kir2.1 channel activation off-target, confirmation, selectivity assay for KCNQ2 potentiator project, cell-based, HEK293, FluxOR thallium flux. AID 2345, 2010. activity over 3SD threshold, % at 10 µM. hit rate 2% among 1,200. HEK293 Kir2.1, FluxOR thallium flux fluorescence. shares compounds with KCNQ2 pot;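 active = fluorescence ratio rise of at least 3 SD above the vehicle-control mean, seen in both replicates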
KCNQ2 W236L pot: potentiators of retigabine-insensitive KCNQ2 W236L, mechanism study for KCNQ2 potentiator project, cell-based, rat KCNQ2 W236L, CHO, automated patch clamp; shares compounds with KCNQ2 pot; automated patch clamp current; current increase over 3SD of negative controls (%), active compounds read high, % at 25 µM; hit rate 10% among 940;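 active = current increase at least 3 SD of the untreated controls above them in both duplicate recordings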
A number is an active result. An excerpt weighted towards active compounds, which were near 1.6% of everything screened.

Screening O=C(CSCc1cnn(-c2ccccc2)c1-n1cccc1)NCc1cccs1 returned KCNQ2 block inactive, Kir21 confirm inactive and HEK293 Tl flux inactive.
`COc1cc(C(=S)N2CCOCC2)ccc1OS(=O)(=O)c1ccccc1[N+](=O)[O-]` gave KCNQ2 block inactive and KCNQ2 pot inactive.
COc1ccc(C)cc1Nc1n[n+](-c2ccccc2)c(-c2cc(OC)c(OC)cc2Br)s1 was read as KCNQ2 block -6.36, KCNQ2 pot inactive, Kir21 confirm 53.0% and HEK293 Tl flux inactive.
`O=C(COc1ccc2cc(Br)ccc2c1Br)N1CCOCC1` gave KCNQ2 block inactive, KCNQ2 pot 9.5, Kir21 confirm inactive, HEK293 Tl flux inactive, CHO-K1 ctr 42, KCNQ1 pot spec inactive, KCNQ2 pot confirm 8.8, Kir21 spec inactive and KCNQ2 W236L pot inactive.
For COC(=O)n1c(=S)oc2cc(Cl)ccc21 the results were KCNQ2 block inactive, KCNQ2 pot 8.36, Kir21 confirm inactive, HEK293 Tl flux inactive, CHO-K1 ctr 27.5, KCNQ1 pot spec inactive, KCNQ2 pot confirm inactive, Kir21 spec inactive and KCNQ2 W236L pot inactive.
For Cc1ccc(C)c(NS(=O)(=O)c2c(C)ccc3nsnc23)c1 the results were KCNQ2 block inactive.
Screening COc1ccc(CCNC(=O)C(=O)Nc2ccc3c(c2)OCO3)cc1OC returned KCNQ2 block inactive.
`Cc1cc(C)c2nc(NNC(=O)c3ccc(S(=O)(=O)N4CCCC(C)C4)cc3)sc2c1` (configuration not stated) gave KCNQ2 block inactive and KCNQ2 pot inactive.
Screening Cc1ccc(N(Cc2ccccc2)C(=O)c2cccc(S(=O)(=O)N3CC(C)OC(C)C3)c2)cc1 (configuration not stated) returned KCNQ2 block inactive and KCNQ2 pot inactive.
Screening Cc1nn(-c2ccccc2)c(Cl)c1/C=N/NC(=O)OC(C)(C)C returned KCNQ2 block inactive.
For O=C(NC12CC3CC(CC(C3)C1)C2)N1CCN(C(=O)c2ccco2)CC1 the results were KCNQ2 block inactive and KCNQ2 pot inactive.
For Cc1[nH]c2ccc(C(=O)NCc3ccccn3)cc2c1C the results were KCNQ2 block inactive and KCNQ2 pot inactive.
`NC(=O)c1cccnc1Oc1ccc(Cl)cc1` gave KCNQ2 block inactive.
For Oc1c(Br)cc(Br)cc1C=Nc1ccc2[nH]ncc2c1 the results were KCNQ2 block inactive, KCNQ2 pot 14, Kir21 confirm inactive, HEK293 Tl flux inactive, CHO-K1 ctr 11, KCNQ1 pot spec inactive, KCNQ2 pot confirm 20, Kir21 spec inactive and KCNQ2 W236L pot 10%.
For Cc1ccc(C(=O)C2CCN(CC(=O)Nc3nc(C)cs3)CC2)cc1 the results were KCNQ2 block inactive.
For CC1=NN(c2cccc(C(=O)O)c2)C(=O)/C1=C\C=C/c1ccccc1 the results were KCNQ2 block inactive, KCNQ2 pot 7.2, Kir21 confirm inactive, HEK293 Tl flux inactive, CHO-K1 ctr 33, KCNQ1 pot spec inactive, KCNQ2 pot confirm 36, Kir21 spec inactive and KCNQ2 W236L pot inactive.
COCC(=O)Nc1sc2c(c1C(=O)OC)CCCC2 was read as KCNQ2 block inactive.
For CS(=O)(=O)N1CCC(Oc2cccc(C(=O)NCCCOc3cccnc3)c2)CC1 the results were KCNQ2 block inactive.
`CC(NCC(O)COc1ccc2ccccc2c1)c1ccccc1` (configuration not stated) gave KCNQ2 block inactive and KCNQ2 pot inactive.
Screening CC(=O)c1c(CSc2ccccc2)oc2ccc(O)c(CN(C)C)c12 returned KCNQ2 block inactive, Kir21 confirm 38% and HEK293 Tl flux 64%.
S=C(NCCc1cccc(Cl)c1)NCc1ccccc1 was read as KCNQ2 block inactive, KCNQ2 pot 7.49, CHO-K1 ctr 9.3, KCNQ1 pot spec 41.3, KCNQ2 pot confirm 12.3, Kir21 spec inactive and KCNQ2 W236L pot inactive.
C=CCS/C(N)=N\N=C\c1cc(Br)cc([N+](=O)[O-])c1O was read as KCNQ2 block inactive and KCNQ2 pot inactive.
For COc1cc(/C=N/NC(=O)c2cc(C)oc2C)cc(OC)c1OC the results were KCNQ2 block inactive and KCNQ2 pot inactive.
Screening Cc1cc(C)c(NC(=O)C2CC3CCC2C3)c(C)c1 (configuration not stated) returned KCNQ2 block inactive, KCNQ2 pot 27.5, Kir21 confirm inactive, HEK293 Tl flux inactive, CHO-K1 ctr inactive, KCNQ1 pot spec inactive, KCNQ2 pot confirm 112.3, Kir21 spec inactive and KCNQ2 W236L pot inactive.
Cn1c(-c2ccc(F)cc2)cnc1NCc1ccc(F)cc1 was read as KCNQ2 block inactive, Kir21 confirm 38.0% and HEK293 Tl flux inactive.
O=S1(=O)C=C(Oc2ccc(F)cc2)c2ccccc21 was read as KCNQ2 block inactive and KCNQ2 pot inactive.
Cc1cccc(NC(=O)C23CCC(C)(C2Br)C3(C)C)c1 (configuration not stated) was read as KCNQ2 block inactive, KCNQ2 pot 10, Kir21 confirm inactive, HEK293 Tl flux inactive, CHO-K1 ctr inactive, KCNQ1 pot spec 7.4, KCNQ2 pot confirm inactive, Kir21 spec inactive and KCNQ2 W236L pot inactive.
`CC(C)(C)NCC(O)Cn1cc(C=O)c2ccccc21` (configuration not stated) gave KCNQ2 block inactive and KCNQ2 pot inactive.
`Cc1ccc2nsnc2c1S(=O)(=O)Nc1cccc2nsnc12` gave KCNQ2 block inactive, KCNQ2 pot 6.13, Kir21 confirm inactive and HEK293 Tl flux 237.5%.
Screening N#CC(C#N)=Cc1c[nH]c(=O)c(C#N)c1Nc1ccccc1 returned KCNQ2 block inactive.
Cc1ccc(C(=O)N2CCCCC2)cc1S(=O)(=O)N1CCOCC1 was read as KCNQ2 block inactive.
